Source: PubChem (National Center for Advancing Translational Sciences (NCATS))
Hits are enriched below; roughly 8.9% of the tested compounds scored in any of these assays.
D3 ag – D3 dopamine receptor (human) agonism; P35462; 410,000 compounds, 0.58% hits; max activation, %; D3R DiscoveRx beta-arrestin cells, luminescence, 90 min; AID 652048; in the data active means max activation above about 30%
Target sequence (P35462 whole entry, looked up): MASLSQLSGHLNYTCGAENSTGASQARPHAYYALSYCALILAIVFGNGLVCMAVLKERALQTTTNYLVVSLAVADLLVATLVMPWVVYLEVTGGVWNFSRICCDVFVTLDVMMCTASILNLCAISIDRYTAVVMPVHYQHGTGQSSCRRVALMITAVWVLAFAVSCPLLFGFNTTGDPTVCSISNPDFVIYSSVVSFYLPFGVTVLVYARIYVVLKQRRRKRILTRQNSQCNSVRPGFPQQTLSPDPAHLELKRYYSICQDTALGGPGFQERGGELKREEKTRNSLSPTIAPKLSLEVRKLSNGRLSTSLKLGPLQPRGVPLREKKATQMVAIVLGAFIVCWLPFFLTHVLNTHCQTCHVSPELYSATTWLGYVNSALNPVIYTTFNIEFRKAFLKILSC
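Cells at 1500/well, incubated overnight, then treated with pinned compounds (dopamine as control) for 90 min at 37 degrees C. DiscoveRx reagent added for 30 - 60 minutes at room temperature; luminescence read.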
D3 antag – antagonists of human D3 dopamine receptor | P35462 | D3R cells, DiscoveRx beta-arrestin luminescence, antagonist mode; hits give low values | max response, negative = inhibition, % | 360,000 compounds, 2.5% hits | AID 652054; in the data active means max response below about -50%; inconclusive means no clear call, values can overlap the other calls
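Cells expressing the human receptor were seeded at 1500 cells/well, incubated overnight at 37 degrees C in 5% CO2, then exposed to library compounds with dopamine controls for 90 minutes at 37 degrees C before luminescent detection.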
MCF10A rerep – inducers of DNA re-replication in MCF 10A breast cells; MCF 10A DNA re-replication, Hoechst nuclear intensity, 48 h; Potency, µM (doses to about 46.1 µM), usual class: activators; 350,000 compounds, 2.9% hits; further: nearly all actives have a fitted effect of over 50% in size
KB-3-1 tox – kills parental KB-3-1 adenocarcinoma cells; KB-3-1 viability, CellTiter-Glo ATP luminescence, 72 h; 400,000 compounds, 1.4% hits; Potency, µM (titrated, usually from 46.1 µM), actives largely listed as cytotoxic; further: nearly all actives have a fitted effect of over 60% in size
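Parental KB-3-1 adenocarcinoma cells in phenol-red-free DMEM with 10% FBS were pin-treated with compounds at several concentrations, incubated 72 h at 37 °C, and viability read by CellTiter-Glo luminescence; concentration-effect curves were fitted after normalization.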
SW480 rerep – inducers of DNA re-replication in SW480 colon cancer cells. Potency, µM (doses to about 46.1 µM), hits mostly activators. 340,000 compounds, 1.8% hits. SW480 DNA re-replication, Hoechst DNA content imaging, 48 h; further: nearly all actives have a fitted effect of over 55% in size
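Treated cells incubate 48 hr (37 C, 5% CO2), are stained 40 min with Hoechst, and nuclear fluorescence is enumerated; a rise in nuclei with high DNA signal marks re-replication.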
KB-V1 MDR tox – kills drug-selected multidrug resistant KB-V1 cells; KB-V1 MDR cells viability, CellTiter-Glo, 72 h; Potency, µM (titrated, usually from 46.1 µM), actives largely listed as cytotoxic; 400,000 compounds, 3.4% hits; further: nearly all actives have a fitted effect of over 60% in size
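Potencies derive from concentration-effect curves fitted to normalized luminescence (CellTiter-Glo) of KB-V1 cells treated for 72 h at 37 degrees C in phenol-red-free DMEM containing 10% FBS.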
Each line names hits and unclear results; the compound was inactive in the other large screens. Unless noted, the call rests on the fitted dose curve; in most records, active means well fitted curve in the direction sought with a large enough effect; inconclusive means small, poorly fitted or top-dose-only effect, or another doubt; inactive means no such curve, though single readings can be large; an effect the other way counts as inactive or inconclusive.

OC(COCc1ccccc1)Cn1cnc2ccccc21 (configuration not stated)	KB-V1 MDR tox 16µM
Cc1ccc(S(=O)(=O)N(CC2CO2)c2cccc([N+](=O)[O-])c2)cc1 (configuration not stated)	MCF10A rerep inconclusive, KB-3-1 tox inconclusive, SW480 rerep 18µM
Cn1cc(S(=O)(=O)N2CCCCC2)cc1C(=O)N1CCN(c2ccc(F)cc2)CC1	none (no result: D3 antag, MCF10A rerep, SW480 rerep)
COc1nc(C)ccc1-c1noc(-c2cccnc2)n1	MCF10A rerep inconclusive, SW480 rerep inconclusive
COC(=O)C1=C(C)NC2=C(C(=O)CC(c3cccs3)C2)C1c1ccsc1 (configuration not stated)	D3 antag inconclusive, MCF10A rerep inconclusive, KB-3-1 tox inconclusive, SW480 rerep inconclusive, KB-V1 MDR tox 7.31µM
NNc1nc(Nc2ccccc2)nc(Nc2ccccc2)n1	D3 antag -52, MCF10A rerep inconclusive, SW480 rerep inconclusive
COC(=O)c1ccc(C(=O)OC)c(NC(=S)N2CCC(C(N)=O)CC2)c1	none
O=C(CN1CCCCC1)Nc1cccc(Br)c1	D3 antag -63.2, SW480 rerep inconclusive
COc1ccc(CN2CCC(Cc3ccccc3)CC2)cc1OC	D3 antag inconclusive
Cc1coc2cc3oc(=O)c(CCC(=O)NCc4ccccc4Cl)c(C)c3cc12	none (no result: D3 antag, MCF10A rerep, SW480 rerep)
CC(=O)Nc1ccc(S(=O)(=O)N2CCCc3ccccc32)cc1	MCF10A rerep 9.2µM, SW480 rerep 4.6µM, KB-V1 MDR tox inconclusive
COc1ccc(-n2nc(C(=O)Nc3cc(C)ccn3)c3c4ccccc4n(C)c3c2=O)cc1	none (no result: D3 antag, MCF10A rerep, SW480 rerep)
CCOc1cc(CN2CCN(CCOCCO)CC2)ccc1OC	none
Cc1ccc(C2CCN(C(=O)c3cnn(-c4ccc(C)c(C)c4)c3C3CCN(C(=O)OC(C)(C)C)CC3)C2)cc1 (configuration not stated)	none (no result: D3 antag, MCF10A rerep, SW480 rerep)
COc1ccc(S(=O)(=O)N2CCOCC2)cc1NC(=O)c1cc2ccccc2o1	MCF10A rerep inconclusive
COc1cc(-c2cc(C(=O)N(C)Cc3ccccc3)c3ccccc3n2)cc(OC)c1OC	D3 ag 32.5, KB-3-1 tox inconclusive, KB-V1 MDR tox inconclusive
O=S(=O)(c1ccc(OCC(O)CN2CCCCC2)cc1)N1CCOCC1 (configuration not stated)	none
Fc1ccc(-n2ncc3c(Nc4cccc(Cl)c4)ncnc32)cc1	none (no result: D3 antag, MCF10A rerep, SW480 rerep)
COc1ccc(-c2cc(C(=O)N(C)Cc3ccccc3F)c3ccccc3n2)cc1OC	MCF10A rerep inconclusive, KB-V1 MDR tox 16.4µM
CCNCCNC(=O)c1c(O)c2ccccc2n(CC)c1=O	KB-V1 MDR tox inconclusive
O=C(NCCCN1CCN(c2ccccc2F)CC1)Nc1ccccc1[N+](=O)[O-]	D3 antag -89, KB-3-1 tox inconclusive
Cc1nc(-c2ccccc2)sc1-c1ccc(SCC(=O)Nc2ccc(F)cc2F)nn1	none (no result: D3 antag, MCF10A rerep, SW480 rerep)
N#Cc1cc2c(nc1SCC(=O)NCc1ccc3c(c1)OCO3)CCCCC2	MCF10A rerep inconclusive, KB-V1 MDR tox 13µM
O=C(Nc1ccncc1)c1cnn2c1NC(=C1CC1)C=C2C(F)F	KB-V1 MDR tox inconclusive (no result: D3 ag, D3 antag, MCF10A rerep, SW480 rerep)
C=CCc1c(C)nc(C)nc1N/N=C/c1ccccc1	none
CCCC(=O)Nc1ccc2c(c1)c1ccccc1n2CC	MCF10A rerep 21µM, KB-3-1 tox inconclusive, SW480 rerep inconclusive, KB-V1 MDR tox inconclusive
CCc1nnc(NC(=O)CSc2nc(-c3ccccc3)cc(-c3ccc(F)cc3)c2C#N)s1	MCF10A rerep 4.1µM, KB-3-1 tox inconclusive, SW480 rerep 10µM, KB-V1 MDR tox inconclusive
COc1ccccc1CNC(=O)C(=O)NCC1OCCN1S(=O)(=O)c1ccc(Br)cc1 (configuration not stated)	SW480 rerep 23.1µM, KB-V1 MDR tox inconclusive
Cc1cccc(OCCSc2nnc(-c3ccoc3C)n2C)c1	KB-V1 MDR tox 18µM
Cc1ccc(N=Nc2ccc(O)c3ncccc23)cc1	D3 antag -118, MCF10A rerep inconclusive, KB-3-1 tox inconclusive, SW480 rerep 1.2µM
COc1ccc(/C=C/c2nc3ccccc3n2C)cc1	KB-3-1 tox 5.2µM, KB-V1 MDR tox 4.1µM
O=C(CCn1cnc(-c2ccccc2)c1-c1ccccc1)N/N=C/c1ccc(O)cc1	MCF10A rerep inconclusive, KB-3-1 tox inconclusive, SW480 rerep inconclusive
O=C(CSc1nc2ccccc2[nH]1)Nc1ccc(F)cc1	none
COc1cc2nc(NCCc3cccc(C)c3)n3nc(-c4ccccc4)nc3c2cc1OC	none (no result: D3 antag, MCF10A rerep, SW480 rerep)
COc1ccc(-c2nc3ccccc3s2)cc1NC(=O)c1cccc(F)c1	none (no result: D3 antag, MCF10A rerep, SW480 rerep)
O=C1c2ccccc2-c2c1cccc2C(=O)N1CCCCCC1	KB-3-1 tox inconclusive, SW480 rerep 23µM
CC[C@@]12C(=O)N(c3ccc(C)cc3)C(=O)N1[C@H](c1cccc(C)c1)[C@@H]1C(=O)N(Cc3ccccc3)C(=O)[C@@H]12	D3 ag 30, KB-V1 MDR tox inconclusive
CCN(CC)CCn1c(NC(=O)c2ccc(C(F)(F)F)cc2)nc2ccccc21	D3 antag -54.2, MCF10A rerep 20.6µM
O=C(NCCCN1CCN(c2ccc(F)cc2)CC1)C1CCCN(c2ncnc3c2nc2n3CCCCC2)C1 (configuration not stated)	D3 antag -55, MCF10A rerep inconclusive
c1ccc(Nc2ccnc(Nc3ccccc3)n2)cc1	MCF10A rerep inconclusive, KB-3-1 tox inconclusive, SW480 rerep inconclusive, KB-V1 MDR tox 18µM
O=[N+]([O-])c1ccc(N=Nc2c(O)[nH]c3ccc(F)cc23)cc1	MCF10A rerep 7.31µM, KB-3-1 tox inconclusive, SW480 rerep inconclusive, KB-V1 MDR tox inconclusive
CCn1c(SCC(=O)N2CCCc3ccccc32)nnc1-c1cccs1	D3 antag -68.0, KB-V1 MDR tox inconclusive
CCC1CCCCN1C(=O)CSc1n[nH]c(-c2ccccc2Cl)n1 (configuration not stated)	none (no result: D3 antag, MCF10A rerep, SW480 rerep)
COc1ccccc1CNc1ncnc2onc(-c3ccc(Cl)cc3)c12	none (no result: D3 antag, MCF10A rerep, SW480 rerep)
CCOc1ccc(-c2nnc(SCC(=O)NCc3ccc(Cl)cc3)o2)cc1	none (no result: D3 antag, MCF10A rerep, SW480 rerep)
CCc1ccc(OCCOCC(O)CN2CCN(Cc3ccc(Cl)cc3)CC2)cc1 (configuration not stated)	MCF10A rerep 14.6µM, KB-3-1 tox inconclusive, SW480 rerep inconclusive
CCCCS(=O)CC(O)CSc1nc(-c2ccc(OC)cc2)cc(-c2ccccc2)c1C#N (configuration not stated)	none (no result: D3 antag, MCF10A rerep, SW480 rerep)
Cc1ccc(C)c(OCCCn2c(-c3ccc(Cl)cc3)nc3ccccc3c2=O)c1	KB-V1 MDR tox inconclusive (no result: D3 antag, MCF10A rerep, SW480 rerep)
O=C1C(=O)c2ccccc2C(O)=C1CC=C(Cl)Cl	KB-3-1 tox 15µM, KB-V1 MDR tox 3.7µM
CC(C)Cn1c(=S)[nH]c2ccccc2c1=O	KB-V1 MDR tox inconclusive
CC(Nc1ccc(Br)cn1)c1cc(Cl)ccc1O (configuration not stated)	none
O=C(NN=C(c1ccccc1)c1ccccc1)C(CCl)C1CCCCC1 (configuration not stated)	D3 antag -50.5
CN(C)c1ccc(/C=C/c2nc3ccccc3c(=O)n2CCO)cc1	MCF10A rerep 16µM, SW480 rerep inconclusive
Cc1cc(C)c2c(c1)/C(=N/NC(=O)c1ccc(O)cc1)CCC2	none
